Screening results from PubChem BioAssay.
HP1b chromo inh: inhibitors of HP1-beta chromodomain binding to methylated histone tails; Potency, µM (highest dose often 114 µM), hits mostly inhibitors; AID 540317; actives 0.56% (n = 390,000); AlphaScreen HP1-beta / biotin-H3K9me3 peptide binding; also: nearly all actives have a fitted effect of over 70% in size
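HP1-beta protein (50 nM final) preincubated 30 min at room temperature with biotinylated H3(1-18)K9me3 peptide (50 nM) in PBS pH 7.4, 0.01% Tween-20, then compound added for 30 min. AlphaScreen streptavidin donor/nickel chelate acceptor beads (10 ug/mL final), 30 min dark, luminescence read.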
BAZ2B inh: blocks human BAZ2B; Q9UIF8; AlphaScreen BAZ2B-H3K14Ac peptide displacement; Potency, µM (doses to about 114 µM), usual class: inhibitors; actives 4.4% (n = 360,000); AID 504333; also: nearly all actives have a fitted effect of over 60% in size
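AlphaScreen displacement: compounds (up to 110uM) incubated 30 min at room temperature with a preformed 50 nM BAZ2B/50 nM biotinylated H3K14Ac peptide complex in PBS pH 7.4 with Tween-20. Donor and acceptor beads at 10 ug/mL final added, 20 min light-protected before reading.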
JMJD2A Tudor inh: blocks the human JMJD2A Tudor domain; O75164; AlphaScreen JMJD2A-Tudor / H3K4me3 peptide binding; Potency, µM (series often up to 114 µM), hits mostly inhibitors; actives 4.4% (n = 390,000); AID 504339; also: nearly all actives have a fitted effect of over 50% in size
Target sequence (O75164 whole entry, looked up, the tested form may be a part): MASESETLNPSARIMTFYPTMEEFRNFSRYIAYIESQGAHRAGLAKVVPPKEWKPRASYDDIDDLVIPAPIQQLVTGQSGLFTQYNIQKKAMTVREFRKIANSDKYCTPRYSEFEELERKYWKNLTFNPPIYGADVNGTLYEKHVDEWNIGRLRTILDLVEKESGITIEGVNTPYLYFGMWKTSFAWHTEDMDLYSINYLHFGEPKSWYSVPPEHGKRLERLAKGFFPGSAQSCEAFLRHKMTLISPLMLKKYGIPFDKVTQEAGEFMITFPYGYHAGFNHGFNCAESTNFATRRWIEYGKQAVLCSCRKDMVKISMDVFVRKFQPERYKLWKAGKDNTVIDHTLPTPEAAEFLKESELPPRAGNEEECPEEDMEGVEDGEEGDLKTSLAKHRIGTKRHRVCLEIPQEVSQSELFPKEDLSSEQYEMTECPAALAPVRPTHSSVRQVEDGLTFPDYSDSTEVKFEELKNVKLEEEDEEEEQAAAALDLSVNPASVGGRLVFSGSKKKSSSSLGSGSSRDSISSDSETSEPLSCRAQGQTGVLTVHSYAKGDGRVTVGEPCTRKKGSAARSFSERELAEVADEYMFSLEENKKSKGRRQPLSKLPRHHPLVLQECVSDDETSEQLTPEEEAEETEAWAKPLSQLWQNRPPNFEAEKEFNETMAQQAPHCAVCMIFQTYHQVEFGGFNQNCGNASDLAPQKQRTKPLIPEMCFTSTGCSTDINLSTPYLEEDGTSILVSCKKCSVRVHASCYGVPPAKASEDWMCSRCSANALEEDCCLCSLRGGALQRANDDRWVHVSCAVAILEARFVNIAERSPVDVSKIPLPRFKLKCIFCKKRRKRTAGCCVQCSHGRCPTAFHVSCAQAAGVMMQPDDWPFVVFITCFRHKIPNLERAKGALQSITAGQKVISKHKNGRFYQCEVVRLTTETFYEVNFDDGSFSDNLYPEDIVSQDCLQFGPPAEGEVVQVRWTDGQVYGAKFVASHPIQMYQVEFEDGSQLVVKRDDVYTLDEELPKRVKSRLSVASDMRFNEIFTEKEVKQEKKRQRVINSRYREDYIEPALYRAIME
CtBP-E1A inh: blocks the CtBP interaction with E1A; AlphaScreen GST-E1A/His-CtBP binding, 1536-well; hits give low values; activity change, % (concentration not given with the values); actives 0.49% (n = 340,000); in the data active = activity change below about -65%; inconclusive = mostly about -30% to -63%
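GST-E1A and His-tagged CtBP (125 nM each as 5X stock) were preincubated with pin-transferred compound for 2 h at 37 °C in the dark, then glutathione donor and nickel acceptor beads were added for 1 h before AlphaScreen reading.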
G9a block: blocks human histone lysine methyltransferase G9a; Potency, µM (highest dose often 102 µM), actives largely listed as inhibitors; G9a H3K9 monomethylation, AlphaScreen, 2 h; actives 8.8% (n = 350,000); also: nearly all actives have a fitted effect of over 75% in size
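Chemiluminescent proximity detection of H3K9 monomethylation, read after 10 min bead incubation in the dark. Reaction: 20 nM G9a, 500 nM biotin-H3K9 peptide, 20 uM SAM cofactor, 2 h, room temperature, following 15 min enzyme-compound preincubation.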
Six1-Eya2 blk: blocks human Six1 binding to Eya2. Q15475+O00167. AlphaScreen GST-Six1/His-Eya2 binding, biochemical; hits give low values. activity change, % (no concentration beside the values). actives 0.56% (n = 360,000); in the data active = activity change below about -65%; inconclusive = mostly about -30% to -63%
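GST-Six1 + His-Eya2 (5X stock: 250/500 nM); Tris pH 8.0, 300 mM NaCl, 0.05% BSA, 0.02% Tween 20; GSH donor/Ni acceptor beads; 1 h 37 °C dark; AlphaScreen readout.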
Numbers stand for hits; i = inactive; ? = inconclusive; nt = not tested or not shown; [ ] = dose if it differs, or a comment. This is a sample that favours compounds with a hit; in the whole collection about 10% have one here. Unless noted, calls follow the shape of the dose curve; as a rule, active = well fitted inhibition curve with a large enough effect; inconclusive = small, poorly fitted or top-dose-only effect; inactive = no such curve, though single readings can be large or run the other way.

SMILES	HP1b chromo inh	BAZ2B inh	JMJD2A Tudor inh	CtBP-E1A inh	G9a block	Six1-Eya2 blk
CCOC(=O)N1CCN(C(=O)COc2ccc(S(=O)(=O)NC(C)C)cc2)CC1	i	i	i	i	45µM	i
O=C1[C@H]2[C@@H](c3ccc(C(F)(F)F)cc3)N[C@]3(CCCN(Cc4ccc(C(F)(F)F)cc4)C3=O)[C@H]2C(=O)N1Cc1ccccc1	nt	nt	nt	i	nt	i
COc1ccc(NCc2ccc3c(c2)OCO3)cc1Cl	?	40µM	45µM	i	?	i
COc1ccccc1OCCn1nc2ccccc2c1OC	nt	nt	nt	i	nt	i
O=C(CCCN1C(=O)/C(=C\c2ccccc2)SC1=S)Nc1ccc(C(=O)O)cc1	i	i	?	i	?	i
COc1cc(/C=C/C(=O)OCC(=O)N2CCN(S(=O)(=O)c3ccc(C)cc3C)CC2)ccc1OC(F)F	i	nt	i	-86.5	nt	i
COc1ccc(C(=O)CSc2nnc(CNc3nc(-c4ccccc4)cs3)n2C)cc1	i	i	i	-70	?	-71
COc1ccc(CC(=O)NNC(=O)CSc2nc(C)c(C)c(=O)[nH]2)cc1	i	i	i	i	i	i
Cc1cc(/C=N/NC(=O)c2ccncc2)c(C)n1-c1ccccc1	i	?	i	i	?	i
Cc1c(C)c2ccc(OCC(=O)NCCCn3ccnc3)c(C)c2oc1=O	i	79µM	i	i	i	i
Cc1cc(=O)[nH]c(N/N=C/c2sccc2C)n1	i	i	i	?	?	?
O=c1[nH]c(N/N=C/c2ccc(O)cc2)nc2ccccc12	i	i	i	-68	?	?
CCOC(=O)Cc1[nH]nc2c1C(c1ccsc1)C(C#N)=C(N)O2 (stereo not drawn)	i	i	i	i	i	i
COc1cc(CN2CCN(Cc3ccc(C(F)(F)F)cc3)CC2)cc(OC)c1OC	?	18µM	20µM	nt	i[0.501 µM]	i
CC1CCc2[nH]c3ccc(C(=O)Nc4ccc(C(=O)N(C)C)cc4)cc3c2C1 (stereo not drawn)	i	i	i	i	nt	i
CCN1C(=O)S/C(=C/c2c(OCc3ccc(C(=O)O)cc3)ccc3ccccc23)C1=O	i	?	?	i	50µM	i
O=C(O)C1=NN(c2ccccc2)C(=O)C1	?	?	56µM	i	50µM	i
CCN(CC)c1ccc(-c2sc(Nc3ccccc3)n[n+]2-c2ccc(F)cc2)cc1	i	28µM	56µM	i	45µM	i
O=C(O)c1cccc(NC(=S)NC(=O)c2ccc3ccccc3c2)c1	i	i	i	i	56µM	i
CCCCn1c(N)c(N(CC)C(=O)c2ccc(C)cc2)c(=O)[nH]c1=O	i	i	i	i	i	i
CCCc1[nH]nc2c1C(c1cc(OC)ccc1F)C(C#N)=C(N)O2 (stereo not drawn)	i	?	i	i	40µM	i
Cc1sc2ncn(CC(=O)Nc3cccc(C(F)(F)F)c3)c(=O)c2c1S(=O)(=O)N1CCC(C)CC1	i	i	i	nt	i	nt
COc1ccccc1C(C)NCC(=O)NC(=O)NCc1ccco1 (stereo not drawn)	i	50.1µM	?	i	i	i
CCCCNC(=O)c1sc(=S)n2c1[nH]c(=O)c1ccc(C(=O)NCCc3ccc(OC)c(OC)c3)cc12	i	?	i	nt	25µM	i
Cc1ccc(NC(=O)CCC(=O)OCC(=O)c2ccc(Oc3ccc([N+](=O)[O-])cc3)cc2)cc1C	i	i	i	i	i	i
SMILES	HP1b chromo inh	BAZ2B inh	JMJD2A Tudor inh	CtBP-E1A inh	G9a block	Six1-Eya2 blk
CCS(=O)(=O)N1CCc2cc(C(=O)Nc3ccc(C)c(Cl)c3)ccc21	i	i	i	nt	?	nt
O=C(CSc1ncccn1)N1CCc2ccccc2C1	i	i	i	nt	i	i
Cc1cc(Cl)c2oc(C(=O)N3CCCCC3CCN3CCCC3=O)c(C)c2c1 (stereo not drawn)	i	50.1µM	i	i	nt	i
CC(C)(C)C(=O)N1CCN(c2ccc(NC(=O)c3ccc([N+](=O)[O-])o3)cc2)CC1	i	i	i	i	i	i
CC(Cc1n[nH]c(=S)n1N)c1ccccc1 (stereo not drawn)	?	i	3.16µM	i	7.94µM	i
COc1ccc(CCn2c(N)c(S(=O)(=O)c3cccs3)c3nc4ccccc4nc32)cc1OC	i	i	i	i	i	-67
CCCCn1c(N)c(N(CC)C(=O)c2ccc(C#N)cc2)c(=O)[nH]c1=O	i	i	i	i	50µM	i
O=C(CN1C(=O)NC2(CCCCC2)C1=O)Nc1cc(C(F)(F)F)ccc1N1CCOCC1	i	i	i	i	50µM	i
Cc1cc(SCC(=O)c2ccc(O)c(O)c2)n2nc(C)c(-c3ccccc3)c2n1	i	?	i[11.4 µM]	i	11µM	i
CCc1ccc(NC(=O)C(C)OC(=O)CCN2C(=O)C3CC=CCC3C2=O)cc1 (stereo not drawn)	i	nt	i	i	nt	i
CC(=O)C1=C(c2ccccc2)NC(=S)NC1c1ccc(O)c(O)c1 (stereo not drawn)	i	?	i	i	8.9µM	i
O=C(CN1C(=O)c2ccccc2S1(=O)=O)Nc1ccon1	i	i	i	i	i	i
O=C(/C=C/c1ccco1)NCCc1ccc(F)cc1	?	79µM	i	i	40µM	i
COCCNC(=O)CSc1cn(CC(=O)N2CCCCCC2)c2ccccc12	i	i	i	nt	i	nt
C=CC(=O)c1ccc(CCCCCC)cc1	nt	nt	nt	nt	11.2µM	nt
COc1cc(C#N)ccc1OCC(=O)Nc1cccc(S(=O)(=O)N2CCCC2)c1	i	nt	i	nt	i	i
CC(=O)Cc1nsc(NC(=O)C2Cc3ccccc3C(=O)O2)n1 (stereo not drawn)	i	i	i	i	56.2µM	i
O=c1[nH]c(-c2ccc3c(c2)OCO3)nc2c1sc(=S)n2-c1ccccc1	i	i	i	i	i	i
COCCNC(=O)C1(C)CCCN(C(=O)c2cccc(OC(F)(F)F)c2)C1 (stereo not drawn)	nt	nt	nt	i	nt	i
Cc1ccc2[nH]c(=O)c(CN(Cc3nnnn3Cc3ccccc3)C3CCCC3)cc2c1	i	i	i	i	8.9µM	i
COc1ccc(C(=O)N2CC(=O)Nc3ccc(C)cc3C2c2ccccc2)c(OC)c1 (stereo not drawn)	i	i	i	nt	i	nt
Nc1ncnc2c1ncn2[C@@H]1O[C@H](C(=O)Nc2ccc(C(=O)N3CCCCC3)cc2)[C@@H](O)[C@H]1O	nt	nt	nt	i	nt	i
CCOC(=O)CNS(=O)(=O)c1ccc(F)cc1Br	i	nt	i	nt	nt	nt
O=C(CSc1nnnn1-c1ccccc1)c1ccc(O)cc1O	i	i	i	nt	i	i
CN(C)CCCn1c(SCC(=O)Nc2nc(-c3cccc(Br)c3)cs2)nc2ccccc2c1=O	?	?	40µM	i	?	i
C[C@@H](C(=O)NCc1ccccc1)[C@H]1C[C@]1(C)[C@H](NC(=O)OCc1ccccc1)c1ccccc1	i	i	i	i	?	i
